mTORC1 inh: Acumen qHTS Assay for Inhibitors of the mTORC1 Signaling Pathway in MEF (Tsc2-/-, p53-/-) Cells: Sytravon | Tsc2-/- p53-/- MEF, phospho-rpS6 immunofluorescence/PI, 24 h | Potency, µM (series often up to 38.3 µM), for the others: at the top dose activity change, negative = inhibition, most hits filed as inhibitors | 44,000 tested, 0.78% active | AID 493208, 2011;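 further: plate controls were DMSO for no effect and rapamycin for full effect; nearly all actives have a fitted effect of over 50% in size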
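Compounds act on Tsc2-/-, p53-/- fibroblasts carrying an empty vector for 24 h before fixation and dual staining for phospho-S6 and DNA (propidium iodide). Values are percentages of cells above a rapamycin-defined pS6/PI threshold.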
PMP22 txn prim: Cell-based coincidence reporter assay to measure PMP22 gene transcription in S16 Pmp22-F2sN cells - Primary screen; S16 Pmp22-F2sN Schwann cells, FLuc/NLuc coincidence luminescence, 24 h; Potency, µM (highest dose often 57.5 µM), for the others: at the highest dose activity change, negative = inhibition, most hits filed as inhibitors; 43,000 tested, 2% active; AID 1508649, 2021; active means clear falling dose curves in both reporters; inconclusive means both reporters move, but less clearly or upward; inactive means either reporter flat; the % is the NLuc reporter signal
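S16(c9) Schwann cells with FLuc/NLuc coincidence reporter in the Pmp22 3' UTR; compounds pin-transferred, 24 h at 37C. Dual-luciferase read: FLuc first, then NLuc after Stop&Glo, each 10 min at room temperature.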
p53null 32C kill: qHTS Screen for Compounds that Selectively Target Cancer Cells with p53 Mutations: Cytotoxicity of p53 Null Cells at the Permissive Temperature; Potency, µM (doses to about 46.1 µM), for the others: at the top dose activity change, negative = cytotoxicity, usual class: cytotoxic; H1299-neo p53 null cells, ATP luminescence, 24 h, 32C; 55,000 tested, 0.62% active;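 further: 0% = DMSO only and -100% = full killing by 100 µM tamoxifen; nearly all actives have a fitted effect of over 55% in size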
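H1299-neo (p53 null) cells, 600/well, treated 24 h at 32C with compound up to 46 uM; ATPlite luminescence viability, normalized to DMSO and 100 uM tamoxifen; AC50 by Hill fit.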
S16 F2sN tox: Cell viability qHTS assay in S16 Pmp22-F2sN cells; Potency, µM (doses to about 57.5 µM), for the others: top-dose activity change, negative = cytotoxicity, most hits filed as cytotoxic; S16 Pmp22-F2sN Schwann cells (luciferase reporters placed in the Pmp22 gene) viability, CellTiter-Glo, 24 h; 43,000 tested, 0.48% active; AID 1508642, 2021; further: nearly all actives have a fitted effect of over 65% in size
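Seed 500-1,000 S16 Pmp22-F2sN cells per well in phenol-red-free DMEM with 10% heat-inactivated FBS; pin-add 23 nL compound; incubate 24 h at 37C; add CellTiter-Glo, wait 15 min protected from light; read luminescence.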
p53null 39C kill: qHTS Screen for Compounds that Selectively Target Cancer Cells with p53 Mutations: Cytotoxicity of p53 Null Cells at the Nonpermissive Temperature. H1299 p53-null (neo) cells, 39C, ATPlite viability, 24 h. 55,000 tested, 0.97% active. Potency, µM (top dose mostly 46.1 µM), inactives show at the highest dose activity, negative = cell killing, most hits filed as cytotoxic;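 further: 0% = DMSO only and -100% = full killing by 100 µM tamoxifen; nearly all actives have a fitted effect of over 50% in size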
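Temperature-shift cytotoxicity format: compound titrations on p53-null or A138V-expressing H1299 cells held 24 hr at 39C, cell ATP then measured, AC50 from Hill model.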
Starred values were filed as active, the others as inactive; ? = inconclusive; . = no result shown; [ ] = dose if it differs, or a comment. Sampled rows, rich in hits. Any-hit rate of the full collection: about 3.2%. Unless noted, the call rests on the fitted dose curve; in most records, active means well fitted curve in the direction sought with a large enough effect; inconclusive means small, poorly fitted or top-dose-only effect, or another doubt; inactive means no such curve, though single readings can be large; an effect the other way counts as inactive or inconclusive. Unless noted, on the % scale 0 is the no-effect control and ±100 the full control effect; potency means the concentration at half of the fitted maximal effect.

SMILES	mTORC1 inh	PMP22 txn prim	p53null 32C kill	S16 F2sN tox	p53null 39C kill
CCc1ccc(OCCCSc2nc(-c3ccc(C(C)(C)C)cc3)nc3cc(=O)[nH]n23)cc1	-13.4%	-36.7%	48.9%	-0.5%	?
COc1ccc2nc(C)cc(Nc3ccc(Cl)c(Cl)c3)c2c1	?	?	?	?	12.6µM*
CC(=O)c1ccc(NC(=O)CSc2ccc(-c3cccs3)nn2)cc1	-15.1%	1.1%	-10.5%	11.5%	?
Cc1c(Cl)cccc1-c1ccc(/C=C(\C#N)c2nc3ccccc3[nH]2)o1	-28.8%	?	?	-9.8%	10µM*
O=C(NCCCc1ccccc1)C1CC(=O)N(c2ccc3c(c2)OCCO3)C1 (stereo not given)	.	.	6.5%	.	12.7%
CCC(C)S(=O)(=O)c1oc(-c2cccs2)nc1S(=O)(=O)c1ccccc1 (stereo not given)	1.17µM*	1.39µM*	25.1µM*	2.51µM*	?
CC1CCCN(c2ncnc3c2cnn3-c2ccc(F)cc2)C1 (stereo not given)	10.6%	3.0%	2.82µM*	10.9%	?
COc1ccc(Cl)cc1NC(=O)c1cc2c(=O)n3ccccc3nc2s1	-12.5%	-20.0%	-19.7%	-14.2%	12.6µM*
CCN(C(=O)Cn1c(=O)n(Cc2ccc3c(c2)OCO3)c(=O)c2ccc(C(=O)NC3CCCCC3)cc21)c1cccc(C)c1	1.5%	-1.6%	12.1%	0.8%	9.2%
CSc1ccc(CCNC(=O)C(C)n2nc(C)c3sc4ccccc4c3c2=O)cc1 (stereo not given)	0.521µM*	2.8%	?	3.8%	12.6µM*
CCCc1nn2c(C)c(-c3ccccc3)nc2s1	-3.2%	?	7.94µM*	3.7%	10µM*
CCc1nnc(NC(=O)c2nc(SCc3ccccc3F)ncc2Cl)s1	2.0%	-24.3%	0.7%	5.7%	-11.8%
CCC1=Nc2cc(C(=O)NC3CCCC3)ccc2Sc2ccc(Cl)cc21	?	8.43µM*	20.1%	?	29.6%
CCc1cccc(NC(=O)c2ccc3c(=O)n4nc(Nc5ccccc5OC)sc4nc3c2)c1	-8.8%	4.47µM*	-4.7%	?	?
Cc1ccc(-n2ncc3c(Nc4ccccc4C)ncnc32)cc1	-5.2%	-3.2%	?	-6.3%	?
Cn1c(=O)c2c(ncn2CC(=O)Nc2cc(Cl)cc(Cl)c2)n(C)c1=O	-18.3%	?	-6.0%	4.3%	-4.9%
c1ccc(CSc2nnc(-c3cccs3)n2Cc2ccco2)cc1	.	.	-12.9%	.	-10.7%
CCS(=O)(=O)N1CCCc2cc(C(=O)Nc3cccc(C(C)=O)c3)ccc21	2.4%	8.9%	-5.4%	-18.6%	5.9%
CCOc1ccc(S(=O)(=O)NCC(c2cccs2)S(=O)(=O)c2ccc(C)cc2)cc1 (stereo not given)	?	?	18.7%	?	14.4%
CCOc1cc(CNc2ccc(O)cc2)cc(Cl)c1OCc1ccccc1	?	?	11.0%	8.91µM*	?
CCc1ccccc1NC(=O)CSc1ncc(S(=O)(=O)c2ccccc2)c(N)n1	-3.8%	-18.3%	-14.2%	17.6%	1.3%
CC(C)Oc1ccc(C(=O)Nc2nnc(SCC(=O)N3CCOCC3)s2)cc1	.	.	0.562µM*	.	0.631µM*
COc1ccc(-c2c(C)c3ccc(O)c(CN4CCOCC4)c3oc2=O)cc1	0.0%	?	-8.7%	-24.6%	-1.4%
CCc1ccc(C2Sc3ccccc3NC3=C2C(=O)c2ccccc23)cc1 (stereo not given)	-9.1%	?	-8.8%	-26.7%	34.4%
CCS(=O)(=O)c1ncc(N(Cc2ccccc2)Cc2ccco2)c(C(=O)Nc2ccc(C)c(C)c2)n1	-0.4%	3.1%	1.3%	0.0%	14.1%
SMILES	mTORC1 inh	PMP22 txn prim	p53null 32C kill	S16 F2sN tox	p53null 39C kill
Cc1nc2c(-c3ccccc3)c(C)[nH]n2c(=O)c1Cc1ccc(C(C)C)cc1	4.6%	?	.	8.91µM*	.
Cc1cc(NC(=O)C2CCCN(S(=O)(=O)c3ccc(Br)s3)C2)ccc1Br (stereo not given)	-6.8%	?	20.9%	-7.7%	14.4%
CCOc1ccc2ncc(S(=O)(=O)c3ccc(C)cc3)c(N3CCC4(CC3)OCCO4)c2c1	.	.	.	.	3.0%
CCC(C)NC(=O)c1ccc2c(c1)nc1n2CCCCC1 (stereo not given)	-12.0%	?	?	1.9%	5.01µM*
CCOC(=O)c1cc2c(=O)n3ccccc3nc2n(CC2CCCO2)c1=NC(=O)c1ccc(OCC)cc1 (stereo not given)	2.1%	?	3.8%	0.3%	13.6%
O=C(O)c1ccc2nc(-c3cc4cccc(O)c4oc3=O)[nH]c2c1	3.7%	-1.8%	10µM*	?	?
COc1cc(OC)c(N(C)C(=O)CSc2c3c(nc4ccc(Cl)cc24)CCCC3)cc1Cl	-1.3%	?	32.7%	-3.5%	20µM*
CCOC(=O)C1CCN(C(=O)c2cc3ccc4cccnc4c3[nH]2)CC1	4.5%	-32.2%	-1.1%	-9.6%	-15.7%
Cc1ccc(NCc2cc3cc4c(cc3n(CC(=O)Nc3ccc(F)cc3F)c2=O)OCCO4)cc1	?	?	2.3%	11.1%	4.7%
COc1ccc(CNC(=O)c2cc(-c3ccc(OC)c(OC)c3)nc3n[nH]c(-c4ccc(C)cc4)c23)cc1	14.7µM*	?	-12.0%	-12.6%	-1.7%
Cc1cc(Nc2ccc(C(C)C)cc2)nc(-n2nc(C)cc2C)n1	-24.4%	?	6.7%	?	31.5%
Fc1ccc(-c2nnc(-c3ccc(Cl)cc3Cl)o2)cc1	.	.	6.31µM*	.	11.2µM*
CCN1CCN(c2ncc3c(n2)CCN(Cc2ccc(Br)s2)C3)CC1	1.0%	?	6.5%	-6.2%	-5.8%
O=S(=O)(c1ccc(-c2csc(=Nc3ccc(F)cc3)n2CCCCCCO)cc1)N1CCCC1	?	8.8µM*	1.0%[9.22 µM]	17.8µM*	?
COc1ccccc1NC(=O)CSc1ncc2c(n1)-c1cc(Cl)ccc1N(C)S2(=O)=O	8.4%	-24.3%	13.9%	-26.5%	1.0%
CCOc1ccc(CNC(=O)CSc2c3c(nc4ccc(Cl)cc24)CCCC3)cc1	-8.7%	?	-2.3%	14.8%	-23.2%
CCc1ccc(C(=O)CC2(O)C(=O)N(CCc3ccccc3)c3ccc(Cl)cc32)cc1 (stereo not given)	?	?	49.4%	20µM*	?
Cc1ccc(NC(=O)Cn2c(=O)n(Cc3ccco3)c(=O)c3ccc(C(=O)NC4CCCC4)cc32)c(C)c1	-2.5%	?	-3.1%	5.3%	-18.2%
Cc1nn(C(C)C(=O)NC2CCCCC2)c(=O)c2c1sc1ccccc12 (stereo not given)	1.04µM*	39.8%	-26.4%	6.8%	12.6µM*

Source: PubChem (National Center for Advancing Translational Sciences (NCATS))
